We go through 40 compounds from PubChem BioAssay.

The structures appear in SMILES notation. A number with no mark means an inactive call. No rule for the calls is given here.

As usually defined, the inhibition is how much of the control response was suppressed.

In the experiment the target is Pantothenate synthetase (Mycobacterium tuberculosis (strain ATCC 25618 / H37Rv)) (UniProt P9WIL5). Briefly: Recombinant Mtb pantothenate synthetase (PanC) inhibitors, coupled enzyme, confirmatory (AID 375).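 Also: 0% = full reaction with vehicle and 100% = no enzyme background.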 Particulars: coupled enzyme assay; at 10 µM, stronger effect = higher value.
Chain of Pantothenate synthetase (Mycobacterium tuberculosis (strain ATCC 25618 / H37Rv)) (P9WIL5 whole entry, looked up): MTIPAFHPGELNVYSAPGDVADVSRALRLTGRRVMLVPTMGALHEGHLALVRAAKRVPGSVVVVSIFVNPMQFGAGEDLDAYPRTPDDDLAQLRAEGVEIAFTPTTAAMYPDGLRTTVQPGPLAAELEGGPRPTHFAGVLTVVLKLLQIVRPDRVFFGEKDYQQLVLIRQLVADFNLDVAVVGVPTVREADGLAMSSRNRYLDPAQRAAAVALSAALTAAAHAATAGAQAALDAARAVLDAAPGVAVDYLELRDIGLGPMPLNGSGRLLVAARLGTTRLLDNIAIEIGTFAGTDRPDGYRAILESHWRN
For the compound `Cc1ccc(NCc2nnc(SCC(=O)N3CCCCC3)n2CC2CCCO2)c(C)c1` (stereo not given), the inhibition was 3%.
As for `CCc1oc2ccccc2c1C(=O)c1cc(Br)c(O)c(Br)c1`, the inhibition was 0%.
On to `O=C(c1cccs1)N(Cc1ccco1)Cc1cc2ccccc2[nH]c1=O`, for which the inhibition was 0%.
As for `CC(C)(C)n1nnnc1C(c1ccccc1)N1CCc2ccccc2C1` (stereo not given), the inhibition was 0%.
`Cn1c(=O)[nH]c(=O)c2c1nc(N(CCO)Cc1ccccc1)n2Cc1ccccc1Cl`: the inhibition is 4%.
With `Cc1cccc2sc(NC(=O)Cn3cccc3)nc12`, the inhibition is 0%.
As for `O=C(CNC(=O)c1cc2ccccc2o1)NCc1cccs1`, the inhibition is 0%.
As for `COC(=O)CC1C(=O)NCCN1C(=O)NC1CCCCC1` (stereo not given), the inhibition is 1%.
For `COc1cc(C2C(C#N)=C(N)OC3=C2C(=O)CCC3)ccc1OC(=O)N1CCOCC1` (stereo not given), the inhibition is 0%.
Take `CCc1nc(N)c(C#N)c(-c2ccncc2)c1C`: the inhibition was 0%.
As to `CCOC(=O)COc1ccc(C2NC(C(=O)O)CS2)cc1` (stereo not given), the inhibition was 0%.
Turning to `O=C(NCc1ccc2c(c1)OCO2)c1cc2n(n1)C(C(F)(F)F)CC(c1ccc3c(c1)OCO3)N2` (stereo not given), the inhibition is 0%.
Regarding `CC(=O)c1cc(C#N)c(SCC(=O)OC(C)C)nc1C`, the inhibition was 4%.
On to `O=C(O)c1cc(Cl)c(Cl)cc1C(=O)N1CCCC1`, for which the inhibition was 1%.
For `CCN(CC(=O)NCc1cccs1)C(=O)c1cc(S(=O)(=O)N2CCOCC2)ccc1C` the value was 0%.
For `CC(C)(C)OC(=O)N1CC=C2C(C#N)=C(N)C(C#N)(C#N)[C@H](c3cccnc3)[C@H]2C1` the value was 5%.
Turning to `COc1ccc(-n2c(SCC(=O)Nc3ccc(C(=O)O)cc3)nnc2-c2cccs2)cc1`, the inhibition was 0%.
Take `Cc1cc(O)c(C(C)C)cc1N=C1CSC(=O)N1`: the inhibition is 0%.
Turning to `CCCc1[nH]nc2c1C(c1cn[nH]c1-c1ccc(F)cc1)C(C#N)=C(N)O2` (stereo not given), the inhibition was 10%.
`O=C(Nc1cccc(Cl)c1)N1CCN(c2ncccn2)CC1`: the inhibition is 1%.
With `Cc1ccc(-n2c(=O)[nH]c3c(C(N)=O)nc(CC(C)C)nc32)cc1`, the inhibition is 0%.
As for `COC(=O)c1ccccc1S(=O)(=O)N(Cc1cc2cc3c(cc2[nH]c1=O)OCO3)C1CCCCC1`, the inhibition is 1%.
For the compound `COc1ccc(-c2cc(C(F)(F)F)n3nc(C(=O)N4CCOCC4)nc3n2)cc1`, the inhibition was 8%.
The value for `C=CCNS(=O)(=O)c1ccc2nsnc2c1` was 0%; that for `N#CCCn1ccc(NC(=O)c2ccc(Cl)cc2)n1` was 0%; that for `COCCOc1nc2ccccc2nc1C` was 0%.
The value for `COc1cccc(-c2nc(CS(=O)(=O)CC(=O)Nc3cc(C)ccc3C)c(C)o2)c1` was 0%; that for `COc1cc(C)c(N)cc1C(C)C` was 2%.
`COc1cc(S(=O)(=O)N2CCOCC2)ccc1NC(=O)COC(=O)c1ccccn1`: the inhibition is 0%.
On to `C[C@H](NC(=O)Nc1ccccc1F)C(=O)O`, for which the inhibition was 2%.
`CCCCC(=NCCO)C1=C(O)C(C(=O)OC)C(C)(C)CC1=O` (stereo not given): the inhibition was 8%.
The value for `CCOC(=O)c1cccc(NC(=O)CNS(=O)(=O)c2cccs2)c1` was 0%.
Take `COc1ccc2c(c1)C(C)=CC(C)(C)N2C(=O)CSc1nnc(-c2ccc(C)cc2)o1`: the inhibition was 0%.
As to `CCC(C)NCC(O)COCc1ccc(Cl)cc1` (stereo not given), the inhibition was 4%.
Take `O=C(COC(=O)CCc1c[nH]c2ccccc12)NC1CCS(=O)(=O)C1` (stereo not given): the inhibition was 3%.
Turning to `CC(C)C(c1nnnn1C1CCCC1)N1CCN(C(=O)c2ccco2)CC1` (stereo not given), the inhibition was 3%.
For the compound `COc1cc(SC)ccc1C(=O)Nc1ccon1`, the inhibition is 0%.
`Cc1sc2nc(SCc3nc4ccccc4[nH]3)n(Cc3ccco3)c(=O)c2c1C`: the inhibition was 2%.
Regarding `CC1Cc2nc(SCC(=O)Nc3nccs3)n(C)c(=O)c2S1` (stereo not given), the inhibition is 0%.
As to `O=C(c1ccncc1)N1CCN(C(=O)c2cccs2)CC1`, the inhibition is 6%.
